Laboratory results published in PubChem BioAssay (NCI).
This is part of a sample that, as a whole, favours compounds with a hit. Of some 83,000 tested, about 20% had one in any assay.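 The test compound was applied at a single concentration to cells in 96-well plates for 48 hours, and percent growth was recorded.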 Calls of active or inactive are those of the source. Rule for the calls: active = growth percent below 10; inactive = the rest.

Key:
Experiment in all cases: NCI-60 one-dose screen, 48 h (100 = growth as untreated, 0 = no growth, -100 = all killed)
Conditions in all cases: 10 µM unless noted
SK-MEL-2 melanoma = tested on: SK-MEL-2 melanoma
EKVX NSCLC = tested on: EKVX NSCLC
SN12C renal = tested on: SN12C renal
UO-31 renal = tested on: UO-31 renal
TK-10 renal = tested on: TK-10 renal
ACHN renal = tested on: ACHN renal
CAKI-1 renal = tested on: CAKI-1 renal
A498 renal = tested on: A498 renal
CCRF-CEM leukemia = tested on: CCRF-CEM leukemia
MOLT-4 leukemia = tested on: MOLT-4 leukemia

Measured: growth

CN1CCN(CCCOc2ccc3nc(Nc4ccc(C(F)(F)F)c(Cl)c4)ccc3c2)CC1
active: SK-MEL-2 melanoma 8.88% | UO-31 renal -8.8% | ACHN renal 3.12% | CAKI-1 renal 3.08% | CCRF-CEM leukemia 3.91% | MOLT-4 leukemia -35.7%
inactive: EKVX NSCLC 38.7% | SN12C renal 25% | TK-10 renal 18.9% | A498 renal 63.3%

COc1cc2c(cc1OCCCCn1c(-c3cc(=O)c4ccccc4o3)nc3ccccc31)N=C[C@@H]1CCCN1C2=O
inactive: SK-MEL-2 melanoma 26.7% | EKVX NSCLC 129% | SN12C renal 102% | UO-31 renal 35.8% | TK-10 renal 157% | ACHN renal 93.1% | CAKI-1 renal 82.8% | A498 renal 121% | CCRF-CEM leukemia 49.4% | MOLT-4 leukemia 82.4%

Cc1c(C2=NNC(c3ccc4c(c3)OCO4)C2)[n+]([O-])c2ccccc2[n+]1[O-] (stereo not given)
inactive: SK-MEL-2 melanoma 81.4% | EKVX NSCLC 91.5% | SN12C renal 108% | UO-31 renal 84.6% | TK-10 renal 183% | ACHN renal 108% | CAKI-1 renal 107% | A498 renal 94.7% | CCRF-CEM leukemia 97.7% | MOLT-4 leukemia 105%

Cc1cc(C(=O)O)c(N)c(C)n1
inactive: SK-MEL-2 melanoma 119% | EKVX NSCLC 95.4% | SN12C renal 106% | UO-31 renal 83.4% | TK-10 renal 101% | ACHN renal 109% | CAKI-1 renal 92.3% | A498 renal 101% | CCRF-CEM leukemia 107% | MOLT-4 leukemia 101%

C=C1C(=O)O[C@H]2[C@H]1CC/C(COC(=O)NCCc1cccc(OC)c1)=C\CC[C@@]1(C)O[C@@H]21
active: ACHN renal -9.71% | CAKI-1 renal 8.84% | CCRF-CEM leukemia 4.38%
inactive: SK-MEL-2 melanoma 68.5% | EKVX NSCLC 68.3% | SN12C renal 42.6% | UO-31 renal 32% | TK-10 renal 24.9% | A498 renal 82.4% | MOLT-4 leukemia 11.5%

CC(=O)/C=C/c1cc2cc(Cl)ccc2[nH]c1=O
inactive: SK-MEL-2 melanoma 87.9% | EKVX NSCLC 89.3% | SN12C renal 77% | UO-31 renal 77.5% | TK-10 renal 95.5% | ACHN renal 92% | CAKI-1 renal 87% | A498 renal 90.2% | CCRF-CEM leukemia 69% | MOLT-4 leukemia 87.1%

C=C1C(=O)O[C@H]2[C@H]1CC/C(COC(=O)NCc1cc(OC)cc(OC)c1)=C\CC[C@@]1(C)O[C@@H]21
active: SN12C renal 7.86% | UO-31 renal -58.4% | TK-10 renal -1.01% | ACHN renal 5.79% | CAKI-1 renal -15.1% | CCRF-CEM leukemia 2.4% | MOLT-4 leukemia -3.45%
inactive: SK-MEL-2 melanoma 23.2% | EKVX NSCLC 40.5% | A498 renal 68%

CCCCOc1nc2c(C)cccc2cc1C1CNC(=O)c2ccccc2N1 (stereo not given)
inactive: SK-MEL-2 melanoma 62.8% | EKVX NSCLC 61.9% | SN12C renal 70.9% | UO-31 renal 67.8% | TK-10 renal 98.7% | ACHN renal 66.3% | CAKI-1 renal 52.1% | A498 renal 55.3% | CCRF-CEM leukemia 34.3% | MOLT-4 leukemia 39%

CC(=O)Nc1ccc2c(c1)/C(=C\C=C/c1ccc([N+](C)(C)C)cc1)c1ccccc1-2
inactive: SK-MEL-2 melanoma 80.9% | EKVX NSCLC 57.7% | SN12C renal 16.6% | UO-31 renal 64.5% | TK-10 renal 103% | ACHN renal 73.2% | CAKI-1 renal 65.8% | A498 renal 86% | CCRF-CEM leukemia 67.3% | MOLT-4 leukemia 63.6%

COc1cccc2nc(Nc3ccc(NC(=O)c4ccc5ncccc5c4)cc3)ccc12
inactive: SK-MEL-2 melanoma 115% | EKVX NSCLC 87.5% | SN12C renal 97.8% | UO-31 renal 82.4% | TK-10 renal 108% | ACHN renal 92.8% | CAKI-1 renal 70.2% | A498 renal 83.4% | CCRF-CEM leukemia 69.4% | MOLT-4 leukemia 67.1%

Cc1sc2nc(CSc3nnc(-c4ccco4)o3)[nH]c(=O)c2c1C
inactive: SK-MEL-2 melanoma 96.4% | EKVX NSCLC 110% | SN12C renal 114% | UO-31 renal 106% | TK-10 renal 189% | ACHN renal 93.8% | CAKI-1 renal 99.9% | A498 renal 110% | CCRF-CEM leukemia 64.3% | MOLT-4 leukemia 48.7%

C/C1=C\CCC2(C)OC2CC2CCC(C)(O)C(CC1)C2(C)C (stereo not given)
inactive: SK-MEL-2 melanoma 106% | EKVX NSCLC 81.1% | SN12C renal 101% | UO-31 renal 99.2% | TK-10 renal 97% | ACHN renal 92.5% | CAKI-1 renal 87.7% | A498 renal 106% | CCRF-CEM leukemia 84.1% | MOLT-4 leukemia 97.9%

COc1cc(-n2nc(C(=O)Nc3ccc(C(=O)O)cc3)nc2-c2ccccc2)cc(OC)c1OC
inactive: SK-MEL-2 melanoma 106% | EKVX NSCLC 53% | SN12C renal 82.1% | UO-31 renal 58.6% | TK-10 renal 79.1% | ACHN renal 36.1% | CAKI-1 renal 52.2% | A498 renal 62.9% | CCRF-CEM leukemia 89% | MOLT-4 leukemia 95.8%

COC(=O)CCCCN=Cc1c(O)c(O)c(C(C)C)c2cc(C)c(-c3c(C)cc4c(C(C)C)c(O)c(O)c(C=NCCCCC(=O)OC)c4c3O)c(O)c12
inactive: SK-MEL-2 melanoma 17.3% | EKVX NSCLC 14.4% | SN12C renal 16.1% | UO-31 renal 14.7% | TK-10 renal 12.6% | ACHN renal 13.4% | CAKI-1 renal 50.8% | A498 renal 12.2% | CCRF-CEM leukemia 18.4% | MOLT-4 leukemia 14.4%

CCSc1nnc(Nc2ccc(C(C)C)cc2)s1
inactive: SK-MEL-2 melanoma 41.3% | EKVX NSCLC 80.5% | SN12C renal 76.7% | UO-31 renal 39.5% | TK-10 renal 96.1% | ACHN renal 91.1% | CAKI-1 renal 83.7% | A498 renal 111% | CCRF-CEM leukemia 70.6% | MOLT-4 leukemia 66.3%

Clc1nc(Cl)c2ncn(C/C=C/Cn3cnc4c(Cl)nc(Cl)nc43)c2n1
inactive: SK-MEL-2 melanoma 96.5% | EKVX NSCLC 86.6% | SN12C renal 96.5% | TK-10 renal 79.9% | ACHN renal 90% | A498 renal 90.2% | CCRF-CEM leukemia 18.2% | MOLT-4 leukemia 80.8%
active: UO-31 renal 5.99% | CAKI-1 renal -60%

Cc1ccc2c(c1)C(C)Cc1c(ncnc1-n1cnc3ccccc31)N2C (stereo not given)
inactive: SK-MEL-2 melanoma 38.6% | EKVX NSCLC 40.1% | SN12C renal 37.5% | UO-31 renal 40.1% | TK-10 renal 13.8% | ACHN renal 35.4% | CAKI-1 renal 24.6% | CCRF-CEM leukemia 10% | MOLT-4 leukemia 11.7%
active: A498 renal -16%

Cc1ccc(S(=O)(=O)N2CCC(C(=O)Nc3ccc(F)cc3F)CC2)cc1
inactive: SK-MEL-2 melanoma 34.2% | EKVX NSCLC 94.6% | SN12C renal 90.7% | UO-31 renal 37.6% | TK-10 renal 85.3% | ACHN renal 107% | CAKI-1 renal 97.8% | A498 renal 83.7% | CCRF-CEM leukemia 101% | MOLT-4 leukemia 79.2%

COc1cc(-c2csc(NC(=O)c3cc(C(F)(F)F)cc(C(F)(F)F)c3)n2)cc(OC)c1OC
inactive: SK-MEL-2 melanoma 21.5% | SN12C renal 25.3% | UO-31 renal 21.3% | TK-10 renal 33% | ACHN renal 36.1% | CAKI-1 renal 43.2% | A498 renal 11.1% | CCRF-CEM leukemia 29.3% | MOLT-4 leukemia 20.5%
active: EKVX NSCLC 9.17%

CCN(CC)CCC(=O)c1cccc2ccccc12
inactive: SK-MEL-2 melanoma 114% | EKVX NSCLC 100% | SN12C renal 102% | UO-31 renal 87.6% | TK-10 renal 109% | ACHN renal 98.8% | CAKI-1 renal 90.7% | A498 renal 101% | CCRF-CEM leukemia 100% | MOLT-4 leukemia 102%

COc1cc(C(=O)CCCl)ccc1O
inactive: SK-MEL-2 melanoma 114% | EKVX NSCLC 93.7% | SN12C renal 95.6% | UO-31 renal 90.9% | TK-10 renal 109% | ACHN renal 96.9% | CAKI-1 renal 90.2% | A498 renal 106% | CCRF-CEM leukemia 106% | MOLT-4 leukemia 99.5%

COc1cc(C2C3=C(COC3=O)Nc3c2ccc2c3CCCC2)cc2c1OCO2 (stereo not given)
active: A498 renal 8.51%
inactive: SK-MEL-2 melanoma 18.6% | EKVX NSCLC 47.9% | SN12C renal 28% | UO-31 renal 47.7% | TK-10 renal 65.9% | ACHN renal 29.2% | CAKI-1 renal 33.2% | CCRF-CEM leukemia 14.6% | MOLT-4 leukemia 18.3%

COc1ccc(/C=C(\C#N)c2ccc([N+](=O)[O-])cc2)c2ccccc12
inactive: SK-MEL-2 melanoma 59.8% | EKVX NSCLC 52.9% | SN12C renal 41.4% | UO-31 renal 66.5% | TK-10 renal 88.1% | ACHN renal 37.9% | CAKI-1 renal 64.3% | A498 renal 60% | CCRF-CEM leukemia 83% | MOLT-4 leukemia 88.3%

CC/C=C\C[C@H]1C/C=C2/C(=O)C(Cl)=C[C@@H]2C/C=C\CCCC(=O)O1
active: SK-MEL-2 melanoma -44.1% | EKVX NSCLC -82% | SN12C renal -1.11% | UO-31 renal -93.8% | TK-10 renal -55.3% | ACHN renal -64.6% | CAKI-1 renal 2.64% | A498 renal -68.3% | CCRF-CEM leukemia -19.1% | MOLT-4 leukemia -9.42%

CCN(CC)CCCNc1nc(C)cc(Nc2ccc3nc(C)cc(N)c3c2)n1
inactive: SK-MEL-2 melanoma 36.1% | EKVX NSCLC 96.2% | SN12C renal 94.7% | UO-31 renal 89.7% | TK-10 renal 88% | ACHN renal 101% | CAKI-1 renal 95.6% | A498 renal 125% | CCRF-CEM leukemia 99.4% | MOLT-4 leukemia 112%

CCC(c1ccc(OC)cc1)C(CC)c1ccc(OCC[N+](C)(C)C)cc1 (stereo not given)
inactive: SK-MEL-2 melanoma 94% | EKVX NSCLC 81.1% | SN12C renal 34.1% | UO-31 renal 82.2% | TK-10 renal 76.4% | ACHN renal 91% | CAKI-1 renal 99.2% | A498 renal 93.2% | CCRF-CEM leukemia 58.8% | MOLT-4 leukemia 51.8%

CC(C)CCC[C@@H](C)[C@H]1CC[C@H]2[C@@H]3CC[C@H]4C/C(=N/O)CC[C@]4(C)[C@H]3CC[C@]12C
inactive: SK-MEL-2 melanoma 101% | EKVX NSCLC 101% | SN12C renal 103% | UO-31 renal 94.3% | TK-10 renal 105% | ACHN renal 110% | CAKI-1 renal 96.7% | A498 renal 98.5% | CCRF-CEM leukemia 100% | MOLT-4 leukemia 95.9%
